Assay [1] is described as follows: qHTS assay to identify small molecule antagonists of the sonic hedgehog signaling (Shh) pathway (AID 1259369; calls by dose curve; also: nearly all actives have a fitted effect of over 45% in size; also: potency is read from the fitted curve at half-maximal effect). The method in brief:
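NIH/3T3-derived 3T3Gli1-Luc cells with stably integrated Gli1-Luc reporter were preincubated 4hr at 37 C, then given compounds in DMSO plus Shh conditioned medium and incubated 24hr. Firefly luciferase luminescence read after 30min reagent at room temperature.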

Assay [2] deals with Estrogen receptor beta (Homo sapiens) (UniProt Q92731). As to the kind of experiment: qHTS assay to identify small molecule agonists of the estrogen receptor beta (ER-beta) signaling pathway (AID 1259377; active = well fitted activation curve with a large enough effect in the signal ratio in the repeat runs, not every such curve was filed as active; the % refers to the signal ratio). An outline of the steps:
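HEK293T ER-beta-UAS-bla; 2% charcoal-stripped FBS; cells pre-incubated 6 hr, compound 16 hr, 37C/5% CO2; LiveBLAzer B/G FRET substrate 2 h RT; fluorescence intensity read.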
For orientation: qHTS replaces the single test concentration by a dilution series.

Assay [3] in a line: qHTS assay to identify small molecule agonists of the estrogen receptor beta (ER-beta) signaling pathway - cell viability counter screen (AID 1259380). Also: nearly all actives have a fitted effect of over 30% in size. Also: potency is read from the fitted curve at half-maximal effect. An outline of the steps:
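ER-beta-UAS-bla HEK293T cells in medium with 2% charcoal-stripped FBS were preincubated 6 hr at 37C, dosed with compound in DMSO for 16 hr, then after the bla read, CellTiter-Glo was added for 30 min at room temperature; luminescence recorded.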

Assay [4] concerns the target Androgen receptor (Homo sapiens) (UniProt P10275). As to the kind of experiment: qHTS assay to identify small molecule agonists of the androgen receptor (AR) signaling pathway in the presence of an antagonist (AID 1259381; calls by dose curve; also: nearly all actives have a fitted effect of over 15% in size). An outline of the steps: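 MDA-kb2 human breast carcinoma cells carrying an MMTV-luciferase reporter (AR- and GR-responsive) were treated with compounds at 15 concentrations plus 3.0uM final nilutamide for 16hr at 37C without CO2; luminescence was read after ONE-Glo addition.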

Assay [5] is described as follows: qHTS assay to identify small molecule antagonists of the estrogen receptor beta (ER-beta) signaling pathway - cell viability counter screen (AID 1259382).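 Also: HEK293T cells carrying ER-beta-UAS-bla reporter stimulated with estradiol; series mostly up to about 92 µM; nearly all actives have a fitted effect of over 55% in size.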 An outline of the steps: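 ER-beta-UAS-bla HEK293T cells (2,000/well, 2% charcoal-stripped FBS) were pre-incubated 6 hr at 37C, then given compound plus 1nM final 17-beta-estradiol for 16 hr. Viability was read in the same wells by CellTiter-Glo luminescence after 30 min at room temperature.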

Assay [6] concerns the target Estrogen receptor (Homo sapiens) (UniProt P03372). Kind of assay: qHTS assay to identify small molecule agonists of the estrogen receptor alpha (ER-alpha) signaling pathway in the presence of an antagonist (AID 1259383; calls by dose curve; also: top concentration of the series differs between compounds; nearly all actives have a fitted effect of over 15% in size). The method in brief: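 VM7Luc4E2 cells (endogenous full-length ER-alpha, 4×ERE-luciferase) were precultured 5 days in phenol red-free medium with 10% charcoal-stripped FBS, given 10.0nM ICI-182,780 (final), then treated with compounds at 15 concentrations for 22hr at 37C; luminescence read with ONE-Glo.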

The nature of assay [7]: qHTS assay to identify small molecule agonists or antagonists of the thyroid stimulating hormone receptor (TSHR) signaling pathway - wild type cell line counter screen (AID 1259384; calls by dose curve). An outline of the steps:
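Counter screen in untransfected Hek293: compounds (15-point titration, triplicate) plus phosphodiesterase inhibitor Ro20-1724 added after 18 h plating; 30 min RT. Intracellular cAMP via competitive d2/cryptate immunoassay, 1 h incubation.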

Assay [8] has as its target Thyrotropin receptor (Homo sapiens) (UniProt P16473). Kind of assay: qHTS assay to identify small molecule antagonists of the thyroid stimulating hormone receptor (TSHR) signaling pathway (AID 1259385; calls by dose curve; also: nearly all actives have a fitted effect of over 20% in size). The method in brief: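 Antagonist mode: compound-treated TSHR-expressing HEK293 cells were stimulated with 1.5 ng/mL TSH (final) in presence of Ro20-1724 for 30 min at RT. HTRF cAMP detection after 1 h; each compound tested at 15 concentrations, triplicate.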

Assay [9] can be described thus: qHTS assay to identify small molecule agonists of the estrogen receptor alpha (ER-alpha) signaling pathway in the presence of an antagonist - cell viability counter screen (AID 1259386).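 Also: series mostly up to about 92 µM; cells exposed to compounds for 22 h at 37 °C before the viability read; nearly all actives have a fitted effect of over 30% in size.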 An outline of the steps: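 VM7Luc4E2 cells (endogenous full-length ER-alpha, 4×ERE-luciferase) were held 5 days in phenol red-free medium with 10% charcoal-stripped FBS, plated, then given 10.0nM ICI-182,780 and compounds at 15 concentrations for 22hr at 37C; viability read by CellTiter-Fluor fluorescence.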

The target in assay [10] is Progesterone receptor (Homo sapiens) (UniProt P06401). As to the kind of experiment: qHTS assay to identify small molecule agonists of the progesterone receptor (PR) signaling pathway (AID 1346784; calls by dose curve; also: nearly all actives have a fitted effect of over 30% in size). The method in brief: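 Beta-lactamase reporter read-out: after 16 hr compound treatment at 37C and a further 2 hr at room temperature with LiveBLAzer B/G FRET substrate, fluorescence was measured in PR-UAS-bla HEK 293T cells grown in 2% charcoal-stripped serum.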
Sequence of Progesterone receptor (Homo sapiens) (P06401 whole entry, looked up): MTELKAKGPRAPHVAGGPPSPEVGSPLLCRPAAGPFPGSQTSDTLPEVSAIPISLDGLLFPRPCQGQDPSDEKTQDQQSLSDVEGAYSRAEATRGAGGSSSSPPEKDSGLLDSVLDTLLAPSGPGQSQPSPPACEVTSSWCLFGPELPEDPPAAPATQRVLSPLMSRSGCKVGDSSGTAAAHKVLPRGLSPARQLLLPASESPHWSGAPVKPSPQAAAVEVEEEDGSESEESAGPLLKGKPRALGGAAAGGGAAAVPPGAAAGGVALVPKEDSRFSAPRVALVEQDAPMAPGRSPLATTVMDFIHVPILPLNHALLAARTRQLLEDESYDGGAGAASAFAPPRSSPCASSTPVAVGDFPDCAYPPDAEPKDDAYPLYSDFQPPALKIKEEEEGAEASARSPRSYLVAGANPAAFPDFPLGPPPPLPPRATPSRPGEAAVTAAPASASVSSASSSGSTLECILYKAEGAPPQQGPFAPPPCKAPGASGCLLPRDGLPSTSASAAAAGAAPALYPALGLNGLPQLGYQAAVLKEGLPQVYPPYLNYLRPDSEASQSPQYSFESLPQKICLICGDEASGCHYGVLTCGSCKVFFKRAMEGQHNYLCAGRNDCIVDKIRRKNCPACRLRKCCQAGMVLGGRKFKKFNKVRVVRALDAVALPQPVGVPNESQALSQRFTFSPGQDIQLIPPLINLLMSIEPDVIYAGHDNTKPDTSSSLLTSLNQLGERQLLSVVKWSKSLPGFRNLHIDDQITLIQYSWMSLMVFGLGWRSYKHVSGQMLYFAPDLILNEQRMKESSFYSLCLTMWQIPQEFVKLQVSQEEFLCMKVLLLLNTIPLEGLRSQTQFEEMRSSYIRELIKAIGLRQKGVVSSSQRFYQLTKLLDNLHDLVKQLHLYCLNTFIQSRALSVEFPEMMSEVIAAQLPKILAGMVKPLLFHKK

Assay [11] shares this target. As to the kind of experiment: qHTS assay to identify small molecule antagonists of the progesterone receptor (PR) signaling pathway (AID 1346795; active = well fitted inhibition curve with a large enough effect in the signal ratio in the repeat runs, not every such curve was filed as active; the % refers to the signal ratio; also: potency is read from the fitted curve at half-maximal effect). An outline of the steps:
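Read-out is fluorescence from the LiveBLAzer B/G FRET substrate, cleaved by a UAS-controlled beta-lactamase in PR-UAS-bla HEK293T cells after 16 hr exposure to compound plus 1 nM promegestone (final), followed by 2 hr at room temperature.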

Assay [12] can be described thus: qHTS assay to identify small molecule antagonists of the progesterone receptor (PR) signaling pathway - cell viability counter screen (AID 1346798). Also: nearly all actives have a fitted effect of over 50% in size. Also: potency is read from the fitted curve at half-maximal effect. An outline of the steps: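 HEK293T PR-UAS-bla, 2% charcoal-stripped FBS; 4 hr pre-plate; cpd + R5020, 16 h 37C; LiveBLAzer read first; then CellTiter-Glo 30 min RT, luminescence.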
Assay [13] can be described thus: qHTS assay to identify small molecule agonists of the progesterone receptor (PR) signaling pathway - cell viability counter screen (AID 1346799; calls by dose curve; also: nearly all actives have a fitted effect of over 45% in size). An outline of the steps:
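Luminescence from CellTiter-Glo, added after the beta-lactamase FRET read in the same wells, gave cytotoxicity in PR-UAS-bla HEK293T cells treated with compounds for 16 hr at 37C.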

Assay [14] is described as follows: qHTS assay to identify small molecule antagonists of the TGF-beta/Smad signaling pathway - cell viability counter screen (AID 1346824). Also: nearly all actives have a fitted effect of over 50% in size. The method in brief: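 Cytotoxicity counter-screen run in the same wells as the beta-lactamase Smad reporter read: CellTiter-Glo luminescence after 30 min at room temperature. HEK 293T SBE-bla cells had 5 hr compound exposure at 37 C with TGF-beta1 (0.25 ng/mL stock).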

Assay [15] is described as follows: qHTS assay to identify small molecule agonists of the TGF-beta/Smad signaling pathway - cell viability counter screen (AID 1346829). Also: top concentration of the series differs between compounds; nearly all actives have a fitted effect of over 45% in size. An outline of the steps:
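Same-well cytotoxicity: CellTiter-Glo added after the 2 hr room-temperature beta-lactamase substrate step, luminescence measured 30 min later; cells had 5 hr of compound at 37 C.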

Assay [16] in a line: qHTS assay to identify small molecule agonists of the TGF-beta/Smad signaling pathway (AID 1346859; active = well fitted activation curve with a large enough effect in the signal ratio in the repeat runs, not every such curve was filed as active; the % refers to the signal ratio; also: series mostly up to about 77 µM). An outline of the steps:
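SBE-bla HEK 293T, 4,000 cells/well, plated o/n; cpd in DMSO, 5 hr, 37 C/5% CO2; B/G FRET substrate 2 hr RT; ex 405, em 460/530 nm.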

Assay [17] concerns the target Thyrotropin-releasing hormone receptor (Homo sapiens) (UniProt P34981). As to the kind of experiment: qHTS assay to identify small molecule antagonists of the thyrotropin-releasing hormone receptor (TRHR) signaling pathway (AID 1346877; active = well fitted inhibition curve with a large enough effect in the repeat runs, not every such curve was filed as active; also: series mostly up to about 51 µM). An outline of the steps:
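TRHR-expressing HEK293 cells were seeded, cultured 18 h at 37 °C, then loaded with calcium dye for 2 h. Compounds were pre-incubated 5 min at room temperature before 1 nM TRH (final) was added, and kinetic fluorescence was recorded for 3 min.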

Assay [18] shares this target. As to the kind of experiment: qHTS assay to identify small molecule agonists of the thyrotropin-releasing hormone receptor (TRHR) signaling pathway (AID 1346891; calls by dose curve; also: series mostly up to about 58 µM). The method in brief:
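Intracellular calcium rise, read as fluorescence every second for 3 min, served as the agonist signal in dye-loaded HEK293 cells expressing TRHR; each compound ran at 15 concentrations in triplicate.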

Assay [19] in a line: qHTS assay to identify small molecule agonists of the androgen receptor (AR) signaling pathway in the presence of an antagonist - cell viability counter screen (AID 1259379). Also: nearly all actives have a fitted effect of over 25% in size. Also: potency is read from the fitted curve at half-maximal effect. The method in brief: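 MDA-kb2 human breast carcinoma cells (stable MMTV-luciferase, AR/GR responsive) were seeded 3,000 cells/well, pre-incubated 5 hr at 37C without CO2, then given 3.0uM nilutamide and compounds at 15 concentrations for 16 hr. Viability was read by CellTiter-Fluor fluorescence.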

Structures are written as SMILES. Unmarked numbers belong to inactive results. Results filed as inconclusive are left out. Calls of active or inactive are those of the source. Unless noted, calls follow the shape of the dose curve; as a rule, active = well fitted curve in the direction sought with a large enough effect in the repeat runs; inconclusive = weak or mixed curves; inactive = no such curve, though single readings can be large; an effect the other way counts as inactive or inconclusive.

Sequence of Estrogen receptor beta (Homo sapiens) (Q92731 whole entry, looked up): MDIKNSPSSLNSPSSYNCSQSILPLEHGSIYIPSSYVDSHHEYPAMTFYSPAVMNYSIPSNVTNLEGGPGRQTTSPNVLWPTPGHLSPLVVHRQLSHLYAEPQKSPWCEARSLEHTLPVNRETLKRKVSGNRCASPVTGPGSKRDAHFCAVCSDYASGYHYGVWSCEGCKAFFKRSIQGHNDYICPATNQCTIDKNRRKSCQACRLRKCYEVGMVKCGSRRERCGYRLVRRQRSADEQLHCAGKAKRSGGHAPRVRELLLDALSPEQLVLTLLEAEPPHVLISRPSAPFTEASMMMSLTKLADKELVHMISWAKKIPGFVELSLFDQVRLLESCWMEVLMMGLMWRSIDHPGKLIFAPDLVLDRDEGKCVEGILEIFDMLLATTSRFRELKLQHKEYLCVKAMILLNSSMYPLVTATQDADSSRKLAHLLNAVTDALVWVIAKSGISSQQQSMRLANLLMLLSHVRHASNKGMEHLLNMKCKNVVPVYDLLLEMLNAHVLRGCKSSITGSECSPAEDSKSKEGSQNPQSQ
Sequence of Estrogen receptor (Homo sapiens) (P03372 whole entry, looked up): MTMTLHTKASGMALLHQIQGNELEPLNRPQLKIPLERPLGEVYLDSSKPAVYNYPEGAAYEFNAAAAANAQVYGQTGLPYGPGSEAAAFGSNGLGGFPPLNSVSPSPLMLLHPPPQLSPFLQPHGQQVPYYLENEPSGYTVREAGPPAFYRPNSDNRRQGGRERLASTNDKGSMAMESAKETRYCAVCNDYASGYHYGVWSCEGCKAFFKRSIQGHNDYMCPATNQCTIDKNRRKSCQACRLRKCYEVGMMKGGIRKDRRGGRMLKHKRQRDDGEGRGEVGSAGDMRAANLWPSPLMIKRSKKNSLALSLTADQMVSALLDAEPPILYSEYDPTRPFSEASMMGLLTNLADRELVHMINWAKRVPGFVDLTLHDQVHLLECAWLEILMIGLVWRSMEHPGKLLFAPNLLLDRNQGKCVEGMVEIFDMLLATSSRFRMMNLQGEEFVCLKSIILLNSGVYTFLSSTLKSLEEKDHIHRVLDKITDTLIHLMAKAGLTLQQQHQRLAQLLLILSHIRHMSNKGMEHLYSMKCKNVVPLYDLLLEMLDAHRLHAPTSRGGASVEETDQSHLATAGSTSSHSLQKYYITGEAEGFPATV
Sequence of Thyrotropin receptor (Homo sapiens) (P16473 whole entry, looked up): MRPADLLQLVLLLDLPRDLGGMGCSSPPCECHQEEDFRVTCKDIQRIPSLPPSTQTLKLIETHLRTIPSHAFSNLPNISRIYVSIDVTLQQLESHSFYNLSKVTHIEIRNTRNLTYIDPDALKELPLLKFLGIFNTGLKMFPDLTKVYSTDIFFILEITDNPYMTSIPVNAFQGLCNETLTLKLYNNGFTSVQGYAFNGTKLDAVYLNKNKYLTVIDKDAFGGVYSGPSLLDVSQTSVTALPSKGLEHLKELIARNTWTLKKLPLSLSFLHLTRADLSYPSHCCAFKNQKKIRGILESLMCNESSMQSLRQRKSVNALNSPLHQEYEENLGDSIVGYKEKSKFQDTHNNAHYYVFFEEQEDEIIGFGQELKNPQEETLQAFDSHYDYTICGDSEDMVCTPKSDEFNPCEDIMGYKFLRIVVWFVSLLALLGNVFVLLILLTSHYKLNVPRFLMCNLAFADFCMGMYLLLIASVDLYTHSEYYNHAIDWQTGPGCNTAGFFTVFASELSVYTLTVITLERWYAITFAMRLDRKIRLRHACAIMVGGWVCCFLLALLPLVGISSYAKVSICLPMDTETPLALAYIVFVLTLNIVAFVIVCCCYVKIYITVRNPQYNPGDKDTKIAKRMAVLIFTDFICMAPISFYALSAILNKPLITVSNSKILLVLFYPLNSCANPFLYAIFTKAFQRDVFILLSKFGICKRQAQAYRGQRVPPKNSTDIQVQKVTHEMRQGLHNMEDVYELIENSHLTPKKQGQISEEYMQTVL
Sequence of Thyrotropin-releasing hormone receptor (Homo sapiens) (P34981 whole entry, looked up): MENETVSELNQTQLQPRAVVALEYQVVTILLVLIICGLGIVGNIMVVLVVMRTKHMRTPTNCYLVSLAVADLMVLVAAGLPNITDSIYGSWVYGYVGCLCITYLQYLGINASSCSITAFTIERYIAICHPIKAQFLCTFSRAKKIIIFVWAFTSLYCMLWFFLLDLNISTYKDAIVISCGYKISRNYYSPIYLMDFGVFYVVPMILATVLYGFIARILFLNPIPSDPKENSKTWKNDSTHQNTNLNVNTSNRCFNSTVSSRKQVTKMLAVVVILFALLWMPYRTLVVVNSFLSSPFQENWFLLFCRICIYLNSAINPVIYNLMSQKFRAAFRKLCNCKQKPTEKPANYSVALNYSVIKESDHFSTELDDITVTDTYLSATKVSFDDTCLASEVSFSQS
Sequence of Androgen receptor (Homo sapiens) (P10275 whole entry, looked up): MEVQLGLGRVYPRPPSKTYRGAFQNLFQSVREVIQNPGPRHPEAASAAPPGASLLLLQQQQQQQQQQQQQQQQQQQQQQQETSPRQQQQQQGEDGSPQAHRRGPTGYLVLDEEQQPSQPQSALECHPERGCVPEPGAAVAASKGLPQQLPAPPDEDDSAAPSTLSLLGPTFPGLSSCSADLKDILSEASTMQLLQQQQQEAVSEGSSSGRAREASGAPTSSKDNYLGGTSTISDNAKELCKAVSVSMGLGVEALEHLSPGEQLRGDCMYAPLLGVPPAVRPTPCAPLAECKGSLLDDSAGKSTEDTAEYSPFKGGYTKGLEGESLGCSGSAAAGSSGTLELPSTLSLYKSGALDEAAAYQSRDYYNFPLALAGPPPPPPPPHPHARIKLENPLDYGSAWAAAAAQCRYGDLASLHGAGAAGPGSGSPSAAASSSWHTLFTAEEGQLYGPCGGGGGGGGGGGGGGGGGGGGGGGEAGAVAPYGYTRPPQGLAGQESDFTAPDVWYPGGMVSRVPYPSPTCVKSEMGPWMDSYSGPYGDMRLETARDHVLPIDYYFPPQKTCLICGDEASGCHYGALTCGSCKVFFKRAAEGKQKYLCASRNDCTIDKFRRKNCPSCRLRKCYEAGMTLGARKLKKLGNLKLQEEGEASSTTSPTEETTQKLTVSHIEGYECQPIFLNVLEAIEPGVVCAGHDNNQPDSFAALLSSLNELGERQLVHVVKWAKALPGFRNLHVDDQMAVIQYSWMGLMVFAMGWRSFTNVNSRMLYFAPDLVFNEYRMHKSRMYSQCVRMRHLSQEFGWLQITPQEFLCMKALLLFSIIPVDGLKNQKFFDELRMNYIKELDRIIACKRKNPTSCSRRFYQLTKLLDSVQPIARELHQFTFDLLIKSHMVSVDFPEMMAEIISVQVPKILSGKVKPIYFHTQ

Consider `CCSC(C)CC1CC(=O)C(/C(CC)=N/OC/C=C/Cl)=C(O)C1` (stereo not given), for which the Potency entry in assay [1], in assay [2], in [3], in assay [4], in assay [5] and in assay [6] was “inactive” in each case. For the same molecule, the Potency entry in assay [8], in assay [9], in assay [10], in assay [11], in [12] and in assay [13] was “inactive” in each case. In addition, the Potency entry in [14], in [15], in [17] and in assay [18] was “inactive” each time. The molecule was called inactive in [7] and in [16].

As for `CC(C)(C)C(O)/C(=C\c1ccc(Cl)cc1Cl)n1cncn1` (stereo not given), the Potency is 7.4 µM (active) in assay [1] and 74 µM (active) in assay [3]. The Potency entry in assay [2], in assay [14] and in assay [15] was “inactive” in each case. In assay [16], the call was inactive.

For the molecule `SCc1ccco1`, in [1], the Potency was 61.1 µM (active). In addition, the Potency result in assay [19], in assay [3], in assay [4], in [5], in assay [6] and in [8] was “inactive” each time. For the same molecule, the Potency result in assay [9], in assay [10], in [12], in [14], in assay [15] and in assay [17] was “inactive” in each case. The Potency entry in assay [18] is “inactive”. The call in [7] and in [16] was inactive.

Take `CN(C)CCc1c[nH]c2ccc(O)cc12`: the Potency in [1] is 8.43 µM (active); in [11], 53.2 µM (active); in assay [12], 42.3 µM (active). Moreover, the Potency entry in assay [2], in [3], in assay [4], in [5], in assay [9] and in assay [10] was “inactive” each time. In addition, the Potency result in assay [14], in [15], in [17] and in assay [18] was “inactive” in each case. Moreover, the outcome in assay [16] was inactive.

In the case of `N#Cc1ccc(O)cc1`, the Potency entry in [1], in assay [19], in [3], in assay [4], in assay [5] and in assay [6] was “inactive” in each case. The Potency result in assay [8], in assay [9], in assay [10], in [12], in assay [13] and in assay [14] was “inactive” throughout. In addition, the Potency result in [15], in assay [17] and in [18] was “inactive” throughout. Moreover, the molecule was classed as inactive in assay [7] and in [16].

Consider `CCOC(=O)CC(=O)CCl`, for which the Potency result in assay [1], in [3], in assay [4], in assay [5], in assay [6] and in assay [9] was “inactive” throughout. Besides, the Potency entry in assay [10], in [11], in assay [12], in assay [13], in assay [14] and in assay [15] was “inactive” in each case. The Potency in [19] is 61.1 µM (active). The result in assay [16] was inactive.

(Values after PubChem BioAssay (Tox21).)
